High-throughput results deposited in PubChem BioAssay by several laboratories.
Most compounds without a hit are left out; they make up all but 2% or so of the library.
Mcl1-Bid inh: Mcl-1/Bid interaction inhibition. Q07820. TR-FRET Mcl-1/Bid-Dy647 peptide binding, 1536-well. inhibition, % at 21.7 µM. 220,000 compounds, 0.97% hits. AID 1021;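 active = compounds that cut the binding signal by more than half at the single screening dose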;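 note: His-tagged Mcl-1 with europium anti-His antibody binding Bid BH3 peptide; 0% = Mcl-1 plus peptide wells and 100% = peptide-only wells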
Target sequence (Q07820 whole entry, looked up): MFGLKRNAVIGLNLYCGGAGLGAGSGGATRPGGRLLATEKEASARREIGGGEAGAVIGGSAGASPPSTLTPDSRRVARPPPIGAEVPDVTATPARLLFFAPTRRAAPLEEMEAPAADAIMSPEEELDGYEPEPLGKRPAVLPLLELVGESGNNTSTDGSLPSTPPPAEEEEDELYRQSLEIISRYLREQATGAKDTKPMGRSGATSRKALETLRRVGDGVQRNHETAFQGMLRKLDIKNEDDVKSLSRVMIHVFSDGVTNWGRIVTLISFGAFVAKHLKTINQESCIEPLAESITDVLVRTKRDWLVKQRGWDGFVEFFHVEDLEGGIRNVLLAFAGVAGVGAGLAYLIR
Mcl1 Noxa PPI: Mcl-1/Noxa interaction inhibition; TR-FRET Mcl-1/Noxa peptide binding, 2 h; inhibition, % at 21.7 µM; 220,000 compounds, 1.5% hits;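 active = compounds that cut the protein-peptide binding signal by more than 50% relative to plate controls in a single-dose test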;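 note: His-tagged Mcl-1 with rhodamine Noxa BH3 peptide and terbium anti-His antibody; 0% = Mcl-1 plus Noxa peptide wells and 100% = peptide-only wells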
MCL1 BIM primary: inhibitors of human MCL1 binding to BIM-BH3 peptide; GST-MCL1 / FITC-Bim-BH3 fluorescence polarization; 320,000 compounds, 0.68% hits; inhibition, % at 10.9 µM; Q07820;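 active = inhibition above the mean inhibition of all tested compounds plus 3 SD, set per campaign, cut at about 40% in these data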;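 note: 0% = DMSO wells and 100% = unlabeled Bim-BH3 peptide control; higher means more loss of mP so more displacement of Bim peptide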
Mcl-1 Bim block: inhibitors of Bim-Mcl-1 interaction, human. Q07820. Bead-based flow cytometry, Bim peptide-Mcl-1 binding. inhibition, % at 10 µM. 190,000 compounds, 0.1% hits. AID 1009; in the data active = inhibition above about 40%;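 note: 0% = no compound tracer wells and 100% = peptide blocker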
BCLXL inh confirm: Bcl-xL (human) inhibition, MCL1 counter-screen confirmation. shares compounds with MCL1 BIM primary. GST-Bcl-xL / FITC-Bim BH3 peptide FP binding. inhibition, % at 10.9 µM. 1,700 compounds, 54% hits. AID 2166;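 active = inhibition above a cutoff equal to the mean inhibition of all tested compounds plus 3 SD, cut at about 30% in these data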;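 note: 0% = DMSO wells and 100% = unlabeled Bim BH3 control peptide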
Target sequence (Q07817 whole entry, looked up): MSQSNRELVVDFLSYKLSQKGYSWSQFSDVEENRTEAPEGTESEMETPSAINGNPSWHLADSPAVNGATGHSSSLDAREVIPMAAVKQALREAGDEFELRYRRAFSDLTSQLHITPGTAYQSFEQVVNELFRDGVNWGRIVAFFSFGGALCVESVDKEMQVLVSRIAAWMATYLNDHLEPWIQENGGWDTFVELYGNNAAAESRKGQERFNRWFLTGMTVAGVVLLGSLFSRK
MCL1 BIM confirm: confirmation of human MCL1 and BIM-BH3 interaction inhibitors. inhibition, % at 10.9 µM. GST-MCL1 / FITC-Bim-BH3 fluorescence polarization. AID 2168. shares compounds with MCL1 BIM primary. 1,700 compounds, 61% hits;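 active = inhibition above the average of all tested compounds plus 3 SD, cut at about 40% in these data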;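 note: 0% = DMSO wells and 100% = unlabeled Bim-BH3 control peptide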
* hit, by the source's call; i = inactive; / = no result given; + = active, no number.

SMILES	Mcl1-Bid inh	Mcl1 Noxa PPI	MCL1 BIM primary	Mcl-1 Bim block	BCLXL inh confirm	MCL1 BIM confirm
COc1ccc(NC(=O)CN(C)C(=O)c2cc3c(s2)CCC3)cc1	/	/	74.4*	/	-1.3	70.9*
Cc1csc(NC(=O)c2cc(-c3ccco3)nc3ccccc23)n1	12.5	98.7*	39.9*	-2.0	20.7	60.3*
COC(=O)c1c(C)c2c(C)cc3ccccn3c-2c1C(=O)OC	-56.6	23.3	51.3*	0.0	59.6*	74.2*
N#CC1=C(N)Oc2cc(N)ccc2C1c1ccc(F)cc1 (stereo unspecified)	-17.2	0.1	5.3	-4.0	/	/
Cc1nn(C)c(C)c1NC(=O)CSc1nc(Cc2ccccc2)nc2c1cnn2-c1ccccc1	/	/	7.0	/	/	/
Cn1c(=O)c(Nc2ccc(Cl)cc2)c2c3c(cccc31)C(=O)c1ccccc1-2	-35.8	-5.2	+	15.0	161.9*	197.2*
O=C1/C(=C\c2ccco2)SC(=S)N1C1CCCCC1	/	/	18.7	/	/	/
Cc1cc(C)c(S(=O)(=O)NCC2CCC(C(=O)NCCCN3CCC(C)CC3)CC2)c(C)c1 (stereo unspecified)	/	/	1.8	/	/	/
O=C1OC(C(=O)O)Cc2ccccc21 (stereo unspecified)	-1.4	22.7	64.2*	1.0	2.1	5.4
CCCOc1ccc(N)cc1N	1.2	76.3*	124.4*	4.0	39.9*	44.5*
Cc1ccc(N2C3=C(C(=O)CC(C)(C)C3)C(c3cn(C)nc3C)C3=C2CC(C)(C)CC3=O)cc1	/	/	103.8*	/	116.1*	157.7*
C#CCOCCOCCOCCNc1nc(N2CCN(C(=O)[C@H]([C@@H](C)CC)n3cc([C@@H](N)Cc4ccc(O)cc4)nn3)CC2)nc(N2CCN(C(=O)[C@H](Cc3cc4ccccc4[nH]3)n3cc([C@@H](N)C(C)CC)nn3)CC2)n1 (stereo partly specified)	21.2	24.7	0.0	-3.0	/	/
O=C(CC1OC(=O)c2ccccc21)Nc1cc(Cl)ccc1N1CCCC1 (stereo unspecified)	/	/	0.6	/	/	/
COc1ccc(NS(=O)(=O)c2ccc(F)c(Cl)c2)cn1	/	/	123.6*	/	48.9*	57.0*
O=C(N/N=C/c1ccc(F)cc1)c1cc(-c2ccco2)nc2ccccc12	98.0*	104.4*	64.1*	-1.0	32.9*	80.1*
CC(C)Oc1ccc(CC(=O)NNC(=S)Nc2ccccc2)cc1	-143.5	-47.7	185.6*	/	-29.0	-53.3
CC[n+]1oc(-c2ccccc2)cc1C	15.0	15.8	-5.6	4.0	/	/
N#Cc1ccc(COC(=O)CC(NC(N)=O)c2ccc(Cl)cc2)cc1 (stereo unspecified)	/	/	-0.9	/	/	/
O=C(O)CSc1cc(NS(=O)(=O)c2ccc(Br)cc2)c2ccccc2c1O	/	/	41.7*	/	35.4*	78.8*
CCN(CC)c1ccc(NC(=O)c2cccnc2)c(C)c1	-6.2	15.1	8.1	-5.0	/	/
Cc1cc[n+](-c2[nH]c(=O)sc2/C=N/NC([S-])=Nc2ccccc2)cc1C	-61.8	17.6	163.4*	0.0	103.6*	148.9*
Cc1cc(C(=O)OCC(=O)NC(C)C)c2ccccc2n1	-9.4	8.4	5.1	/	/	/
COc1ccccc1OCCNC(=O)c1ccccc1C	-2.5	0.6	1.7	-4.0	/	/
COc1cccc(CNC(=O)COC(=O)/C(C#N)=C/c2ccc(N(C)C)cc2)c1	/	/	136.5*	/	89.2*	116.1*
COC(=O)CN1C(=O)N/C(=C/c2ccc(C)o2)C1=O	-25.7	33.4	26.0	-3.0	/	/
SMILES	Mcl1-Bid inh	Mcl1 Noxa PPI	MCL1 BIM primary	Mcl-1 Bim block	BCLXL inh confirm	MCL1 BIM confirm
CC(/C=C1\SC(=S)N(c2ccc(C(=O)O)cc2)C1=O)=C\c1ccccc1	21.1	84.0*	48.3*	/	6.9	9.2
Cc1ccc(C(=O)O)cc1N1C(=O)c2cccc3c([N+](=O)[O-])ccc(c23)C1=O	/	/	101.7*	/	47.4*	75.6*
COc1ccc(C)cc1NC(=O)c1ccc2c(O)c(S(=O)(=O)c3ccccc3)c(=O)[nH]c2c1	/	/	-2.0	/	/	/
CC1=Nc2ccccc2/C1=C\c1nc(-c2ccc(C(F)(F)F)cc2)oc1O	2.6	-1.7	57.8*	-1.0	100.0*	126.5*
O=C(COc1ccccc1-c1ccccc1)N/N=C/c1cccc2ccccc12	-6.3	8.8	1.2	-5.0	/	/
CCNC(=O)COC(=O)c1cc(-c2ccco2)nc2ccccc12	-40.1	81.4*	50.0*	/	29.4	75.7*
CC(C)(C)c1cc[n+](-c2[nH]c(=O)sc2/C=N/NC([S-])=Nc2ccccc2)cc1	-29.1	11.8	196.5*	/	160.5*	188.9*
CC(=O)N(C)c1cccc(-c2ccc3nnc(C)n3n2)c1	/	/	10.2	/	/	/
O=c1oc2ccccc2c(O)c1/C=N/c1ncccn1	/	/	-6.3	/	/	/
O=C(OCC(=O)N1CCC(c2ccccc2)=N1)c1ccc([N+](=O)[O-])s1	/	/	-4.2	/	/	/
Cc1cc(SCC(=O)N/N=C/c2ccc(O)c(O)c2)nc2ccccc12	/	/	49.3*	/	46.7*	74.2*
CCN(CC)C(=O)CSc1ncnc2c(-c3cccs3)nsc12	5.1	-3.2	63.9*	-1.0	13.8	31.9
CCCCCCCCCCCCCCCC(=O)OC(CC(=O)O)C[N+](C)(C)C (stereo unspecified)	/	/	84.6*	/	9.0	8.4
CCOc1ccc(C(=O)Nc2nnc(S(=O)(=O)Nc3ccccc3C)s2)cc1	/	/	8.5	/	/	/
CC(C)[C@H](NC(=O)OC(C)(C)C)C(=O)N/N=C/c1cccc2nccnc12	-6.9	-0.3	4.3	-1.0	/	/
Cc1ccc(-n2[nH]c(C)c(C=Nc3ccc4[nH]c(=O)[nH]c4c3)c2=O)cc1C	-6.7	12.0	116.8*	2.0	102.6*	129.5*
c1coc(-c2nc(-c3ccco3)c(-c3ccco3)nc2-c2ccco2)c1	96.9*	108.5*	105.6*	0.0	18.4	56.9*
O=C1c2ccccc2-c2onc3ccc(NCCCn4ccnc4)c1c23	59.9*	-281.2	+	63.0*	181.0*	199.8*
Cc1ccc(-c2c(C#N)c(N)nc3c2CCCC3)o1	-9.9	20.1	0.8	0.0	/	/
COC(=O)c1ccccc1NCc1cc(=O)oc2cc(O)c(O)cc12	/	/	59.9*	/	23.4	65.1*
Nc1c(C(=O)C2CC2)sc2nc(-c3cccs3)cc(C(F)(F)F)c12	-22.8	-31.7	71.5*	-5.0	13.0	-17.4
Cc1ccc2nc3c(cc(C(=O)NCc4ccco4)c(=N)n3C3CCCC3)c(=O)n2c1	/	/	82.9*	/	74.4*	94.0*
CC(/C=C1\SC(=S)N(NC(=O)c2ccc(C)cc2)C1=O)=C\c1ccccc1	-8.8	6.9	-3.6	0.0	/	/
CCN=c1scc(C)n1/N=C/c1ccc(O)c(O)c1O	-28.3	60.2*	51.7*	7.0	33.1*	57.4*
Cc1cc(O)c(CN(C)C)c2c1C(=O)/C(=C/c1ccco1)O2	/	/	60.8*	/	78.2*	89.0*
SMILES	Mcl1-Bid inh	Mcl1 Noxa PPI	MCL1 BIM primary	Mcl-1 Bim block	BCLXL inh confirm	MCL1 BIM confirm
COc1cccc(-n2c(C)c3c(OC)cccc(=O)c3c2C)c1	-67.8	32.7	41.3*	0.0	16.5	14.8
O=C(C[n+]1cc(Br)cc2ccccc21)c1ccc(Cl)cc1	/	/	85.9*	/	23.4	35.3
Oc1c(Br)cc(Br)cc1C=Nc1cccc2ncccc12	/	/	72.6*	/	42.6*	54.5*
COc1ccc(S(=O)(=O)N2CCOCC2)cc1C(=O)NC1CCCCCC1	/	/	-7.0	/	/	/
COc1ccc2noc3c2c1C(=O)c1ccccc1-3	/	/	117.3*	/	109.9*	120.8*
O=C1NC(=O)/C(=C\c2ccc(O)cc2O)S1	-40.6	94.5*	50.1*	2.0	94.3*	133.0*
